Results on twelve compounds are retold here after PubChem BioAssay (Tox21).

The nature of assay [1]: qHTS assay to identify small molecule antagonists of the estrogen related receptor (ERR) signaling pathway from Tox21 library - cell viability counter screen (AID 1224834). Note: nearly all actives have a fitted effect of over 30% in size. Note: potency is the fitted concentration of half-maximal effect. The gist of the method: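 In this quantitative HTS format, ERR cells receive compounds in DMSO and are incubated for 17.5 h at 37 C. Live-cell protease activity is then detected with CellTiter-Fluor.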
A general note: In qHTS, concentration-response curves come from the screen itself.

Assay [2] has as its target Luciferin 4-monooxygenase (Photinus pyralis) (UniProt P08659). In words: qHTS assay to identify small molecule inhibitors of firefly luciferase (AID 1224835). Note: nearly all actives have a fitted effect of over 25% in size. Note: potency is the fitted concentration of half-maximal effect. The gist of the method:
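Quantitative HTS format; KM concentrations of both substrates. Purified P. pyralis FLuc activity quantified from luminescence images.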

Assay [3] concerns the target Nuclear receptor subfamily 1 group I member 3 (Homo sapiens) (UniProt Q14994). In words: qHTS assay to identify small molecule antagonists of the constitutive androstane receptor (CAR) signaling pathway (AID 1224838). Note: nearly all actives have a fitted effect of over 40% in size. Note: potency is the fitted concentration of half-maximal effect. In a few lines:
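CITCO-stimulated (50 nM final) HepG2 cells stably transfected with hCAR and CYP2B6-2.2kb luciferase were exposed to compounds at 15 concentrations for 24 h at 37 C/5% CO2. A luciferase reagent was added and luminescence recorded after 30 min.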

Assay [4] shares this target. In words: qHTS assay to identify small molecule agonists of the constitutive androstane receptor (CAR) signaling pathway (AID 1224839).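 Note: HepG2 cells stably carrying human CAR and a CYP2B6 luciferase reporter; series mostly up to about 92 µM; nearly all actives have a fitted effect of over 15% in size.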 The gist of the method: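 Luminescent ONE-Glo read-out after 24 hr, 37 C exposure of double-stable HepG2-CYP2B6-hCAR reporter cells to a 15-point compound series, in the presence of 0.75 uM PK11195 (final).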
Assay [5] can be described thus: qHTS assay to identify small molecule antagonists of the estrogen related receptor signaling pathway with the pleiotropic PPARgamma coactivator (PGC) from Tox21 10K library (AID 1224841; call rule not given here; note: actives are mostly falling curves and most rising ones were filed inactive; nearly all actives have a fitted effect of over 50% in size; note: potency is the fitted concentration of half-maximal effect). The gist of the method: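 In the PGC/ERR line, DMSO solutions of test chemicals are pin-delivered to 2,000 cells/well six hours after dispensing. Following eighteen hours' incubation, One-Glo reagent is added and luminescence recorded.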

Assay [6] in a line: qHTS assay to identify small molecule agonists of the estrogen related receptor signaling pathway with the pleiotropic PPARgamma coactivator (PGC) from Tox21 10K library (AID 1224842). Note: nearly all actives have a fitted effect of over 15% in size. The gist of the method: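 PGC/ERR reporter cells (NTP line) were seeded 2,000 per well, rested 6 h at 37 C/5% CO2, then pin-dosed with compounds in DMSO for 18 h at 37 C; luciferase read by One-Glo luminescence after 30 min at room temperature.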

A short description of assay [7]: qHTS assay to identify small molecule agonists of the hypoxia (HIF-1) signaling pathway - cell viability counter screen (AID 1224844; calls by dose curve; note: nearly all actives have a fitted effect of over 50% in size; note: potency is the fitted concentration of half-maximal effect). The gist of the method: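 Same wells as the HIF-1 reporter screen; ME-180 cells carrying HRE-bla, 17 hr treatment at 37C; CellTiter-Glo luminescence read after 30 min at room temperature.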
Assay [8] can be described thus: qHTS assay to identify small molecule antagonists of the estrogen related receptor signaling pathway with the pleiotropic PPARgamma coactivator (PGC) from Tox21 10K library - cell viability counter screen (AID 1224840; active = well fitted cell-killing curve with a large enough effect in the repeat runs, not every such curve was filed as active; note: nearly all actives have a fitted effect of over 40% in size; note: potency is the fitted concentration of half-maximal effect). In a few lines: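 Viability counter screen, PGC/ERR cells: 17.5 h compound exposure at 37 C, CellTiter-Fluor fluorescence endpoint.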
A short description of assay [9]: qHTS assay to identify small molecule agonists of the constitutive androstane receptor (CAR) signaling pathway - cell viability counter screen (AID 1224836). Note: nearly all actives have a fitted effect of over 45% in size. Note: potency is the fitted concentration of half-maximal effect. In a few lines: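 Cell viability multiplexed with the CAR agonist screen: CellTiter-Fluor fluorescence after 23 hr at 37 C. HepG2-CYP2B6-hCAR cells got compounds at 15 concentrations with PK11195 at 0.75 uM final.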

Assay [10] in a line: qHTS assay to identify small molecule antagonists of the constitutive androstane receptor (CAR) signaling pathway - cell viability counter screen (AID 1224837). Note: nearly all actives have a fitted effect of over 45% in size. Note: potency is the fitted concentration of half-maximal effect. In a few lines:
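In quantitative HTS format, compounds at 15 concentrations were applied to HepG2 cells double-transfected with hCAR and CYP2B6-2.2kb under 50 nM CITCO stimulation; live-cell protease activity was read after 23 hr via CellTiter-Fluor.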

The target of assay [11] is Thyrotropin receptor (Homo sapiens) (UniProt P16473). In words: qHTS assay to identify small molecule agonists of the thyroid stimulating hormone receptor (TSHR) signaling pathway (AID 1224843; calls by dose curve; note: nearly all actives have a fitted effect of over 45% in size; note: potency is the fitted concentration of half-maximal effect). In a few lines: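 Compounds are titrated over 15 concentrations, in triplicate, onto TSHR-HEK293 cells seeded at 800/well. Plates sit 30 min at room temperature before cAMP-d2 and anti-cAMP cryptate are added; signal is read after a further hour.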

A short description of assay [12]: qHTS assay to identify small molecule antagonists of the retinoic acid receptor (RAR) signaling pathway (AID 1159552; note: potency is the fitted concentration of half-maximal effect; nearly all actives have a fitted effect of over 50% in size). In a few lines:
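Luminescent RARE reporter read-out in C3RL4 cells: 6 hr co-treatment at 37 C of test compounds with retinol at 1 uM final. Cells plated overnight beforehand; luciferase reagent incubated 30 min at room temperature before reading.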

The nature of assay [13]: qHTS assay to identify small molecule agonists of the retinoic acid receptor (RAR) signaling pathway (AID 1159553). The gist of the method:
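Compounds dissolved in DMSO were pinned onto C3RL4 cells seeded the previous day, and plates were held 6 hr at 37 C. RARE-driven luciferase output was then read by luminescence.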

Structures are written as SMILES. Records with an inconclusive call do not appear. A number with no mark means an inactive call. The source made the active and inactive calls. Unless noted, calls come from the whole dose curve; as a rule, active = well fitted curve in the direction sought with a large enough effect in the repeat runs; inconclusive = weak or mixed curves; inactive = no such curve, though single readings can be large; an effect the other way counts as inactive or inconclusive.

Thyrotropin receptor (Homo sapiens), sequence (P16473 whole entry, looked up): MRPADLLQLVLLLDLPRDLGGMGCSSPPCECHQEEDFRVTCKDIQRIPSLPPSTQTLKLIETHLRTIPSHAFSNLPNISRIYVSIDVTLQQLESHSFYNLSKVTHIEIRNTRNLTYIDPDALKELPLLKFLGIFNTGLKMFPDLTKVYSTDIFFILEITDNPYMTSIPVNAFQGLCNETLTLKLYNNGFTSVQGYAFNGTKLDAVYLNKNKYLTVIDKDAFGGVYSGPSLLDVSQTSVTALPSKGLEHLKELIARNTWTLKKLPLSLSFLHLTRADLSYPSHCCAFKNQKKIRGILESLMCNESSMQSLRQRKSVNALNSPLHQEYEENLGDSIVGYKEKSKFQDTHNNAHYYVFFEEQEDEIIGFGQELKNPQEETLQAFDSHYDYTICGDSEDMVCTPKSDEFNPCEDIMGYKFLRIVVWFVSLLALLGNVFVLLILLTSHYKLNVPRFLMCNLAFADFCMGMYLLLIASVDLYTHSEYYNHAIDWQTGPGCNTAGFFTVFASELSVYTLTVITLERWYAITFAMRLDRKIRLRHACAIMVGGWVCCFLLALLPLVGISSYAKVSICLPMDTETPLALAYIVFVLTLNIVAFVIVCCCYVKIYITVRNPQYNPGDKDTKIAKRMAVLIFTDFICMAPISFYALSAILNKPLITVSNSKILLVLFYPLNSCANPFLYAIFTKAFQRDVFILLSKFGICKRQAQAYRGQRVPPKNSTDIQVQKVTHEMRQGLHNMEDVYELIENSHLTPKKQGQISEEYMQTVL
Nuclear receptor subfamily 1 group I member 3 (Homo sapiens), sequence (Q14994 whole entry, looked up): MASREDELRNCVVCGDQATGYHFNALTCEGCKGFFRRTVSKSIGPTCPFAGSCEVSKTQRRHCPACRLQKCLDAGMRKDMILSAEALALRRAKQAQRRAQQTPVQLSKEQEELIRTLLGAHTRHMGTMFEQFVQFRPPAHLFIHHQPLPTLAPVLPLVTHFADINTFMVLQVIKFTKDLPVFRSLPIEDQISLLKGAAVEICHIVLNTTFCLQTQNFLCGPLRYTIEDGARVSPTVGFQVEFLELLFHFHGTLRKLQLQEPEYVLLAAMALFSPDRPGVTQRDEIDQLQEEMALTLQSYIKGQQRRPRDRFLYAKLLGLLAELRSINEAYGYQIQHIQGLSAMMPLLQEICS
Luciferin 4-monooxygenase (Photinus pyralis), sequence (P08659 whole entry, looked up): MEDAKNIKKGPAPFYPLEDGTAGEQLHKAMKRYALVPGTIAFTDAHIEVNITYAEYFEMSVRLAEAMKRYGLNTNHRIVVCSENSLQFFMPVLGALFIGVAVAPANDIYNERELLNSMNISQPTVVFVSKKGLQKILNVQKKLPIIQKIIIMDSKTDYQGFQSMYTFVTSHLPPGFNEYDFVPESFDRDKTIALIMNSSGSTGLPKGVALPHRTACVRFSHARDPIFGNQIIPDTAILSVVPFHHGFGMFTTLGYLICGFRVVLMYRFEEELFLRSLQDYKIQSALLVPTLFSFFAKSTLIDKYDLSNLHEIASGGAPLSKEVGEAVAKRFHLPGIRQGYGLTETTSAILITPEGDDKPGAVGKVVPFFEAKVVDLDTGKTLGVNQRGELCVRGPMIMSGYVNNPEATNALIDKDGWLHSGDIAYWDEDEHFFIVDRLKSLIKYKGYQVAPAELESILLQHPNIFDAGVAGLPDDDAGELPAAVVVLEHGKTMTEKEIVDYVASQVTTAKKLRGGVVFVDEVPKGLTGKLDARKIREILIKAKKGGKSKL

`CC(C)n1nc(-c2cc3cc(O)ccc3[nH]2)c2c(N)ncnc21`: the Potency in assay [1] is 1.33 µM (active); in assay [3], 15 µM (active); in [5] it was 0.211 µM (active); in assay [7], 1.9 µM (active). For the same compound, the Potency result in [2], in assay [4] and in assay [6] was “inactive” throughout.

For `NC(=O)C1(N2CCCCC2)CCN(CCCN2c3ccccc3CCc3ccc(Cl)cc32)CC1`, the Potency entry in assay [2] and in [4] was “inactive” in each case. Also, the Potency in assay [8] is 26.6 µM (active); in assay [7], 21.3 µM (active).

Take `C=CC(=O)OCCn1c(=O)n(CCOC(=O)C=C)c(=O)n(CCOC(=O)C=C)c1=O`: the Potency in [1] was 17.2 µM (active); in assay [9], 48.6 µM (active); in [10], 19.3 µM (active); in assay [8] it was 15.4 µM (active); in assay [5], 15.4 µM (active); in assay [11], 27.3 µM (active). In assay [7], the Potency is 12.3 µM (active). Further, the Potency result in assay [2], in [4] and in assay [6] was “inactive” in each case.

On to `CC1=C(C(=O)OC(C)C)C(c2cccc([N+](=O)[O-])c2)C(C(=O)OC2CN(C(c3ccccc3)c3ccccc3)C2)=C(N)N1` (stereo unspecified), for which the Potency in assay [12] is 23.7 µM (active); in [1], 29.8 µM (active); in [9], 29.8 µM (active); in [10] it was 29.8 µM (active); in [8] it was 29.8 µM (active); in assay [5] it was 26.6 µM (active). For the same compound, the Potency in assay [7] is 6.74 µM (active). Moreover, the Potency entry in assay [2] and in [4] was “inactive” each time.

For the compound `CC(C)c1ccc2c(c1)CC[C@H]1[C@](C)(CN)CCC[C@]21C`, the Potency entry in assay [2], in assay [6] and in assay [11] was “inactive” each time. For the same compound, the values for the Potency in assay [10] and in assay [7] were 68.6 µM (active) and 49 µM (active), respectively.

For the compound `Oc1cccc2cc3cccc(O)c3c(O)c12`, the Potency entry in assay [1], in assay [9], in assay [10], in [8] and in assay [11] was “inactive” in each case. In addition, the Potency in [2] was 71.3 µM (active).

Take `N/C(=N\N=C\c1ccc(Cl)cc1)N/N=C/c1ccc(Cl)cc1`: the Potency result in assay [13], in [9], in assay [10], in assay [3], in [4] and in assay [5] was “inactive” in each case. For the same compound, the Potency result in assay [11] was “inactive”. For the same compound, the Potency in assay [1] was 33.5 µM (active); in [2], 9.77 µM (active); in assay [7], 23.9 µM (active).

For `[Cl][Au]([Cl])[Cl]`, the Potency was 30.6 µM (active) in [12]; 27.3 µM (active) in assay [1]; 7.7 µM (active) in assay [9]; 3.86 µM (active) in assay [10]; 7.7 µM (active) in assay [8]; 1.72 µM (active) in assay [5]. For the same compound, in assay [7], the Potency is 3.89 µM (active).

For the compound `NNc1nc(-c2ccc(N)cc2)cs1`, the Potency in [2] is 35.6 µM (active); in assay [8], 61.1 µM (active). In addition, the Potency result in assay [9], in assay [10], in assay [3], in assay [6] and in assay [7] was “inactive” throughout.

In the case of `CC(C)(C)C1CCC(CC2=C(O)c3ccccc3C(=O)C2=O)CC1` (stereo unspecified), the Potency entry in assay [13], in [1], in [2], in assay [4], in assay [6] and in assay [11] was “inactive” throughout. Further, the Potency entry in assay [7] was “inactive”.

`Cc1[nH]cnc1C[C@H]1CCc2c(C)c3ccccc3n2C1=O`: the Potency entry in assay [13], in assay [2], in assay [4], in assay [11] and in [7] was “inactive” throughout. The Potency in assay [1] was 47.4 µM (active); in assay [3], 59.6 µM (active).

On to `OC1(c2ccc(Cl)c(C(F)(F)F)c2)CCN(CCCC(c2ccc(F)cc2)c2ccc(F)cc2)CC1`, for which the Potency was 26.6 µM (active) in [12]; 21.1 µM (active) in [1]; 23.7 µM (active) in [9]; 13.3 µM (active) in assay [10]; 13.3 µM (active) in assay [3]; 18.8 µM (active) in [8]. The Potency is 29.8 µM (active) in assay [5] and 6.74 µM (active) in [7]. In addition, the Potency entry in [2], in [4], in assay [6] and in assay [11] was “inactive” each time.
